From ChEMBL document CHEMBL3988442, “University of Dundee, Small-Polar-MMV Screening Library” (2021) come the findings set out here.

What all share (parameters): scale not given: direction of the effect not stated beside the values
In test [1] the target is Protein translocase subunit SecA (Escherichia coli (strain K12)) (UniProt P10408). The test can be described thus: Assay to Identify E. coli SecA ATPase Inhibitors. In kind it is functional. The note with it: 30 µM.
In test [2] the target is T1, Ubiquitin-activating enzyme e1, putative (Leishmania donovani (strain BPK282A1)) (UniProt E9BSI1).
T1 sequence (whole entry): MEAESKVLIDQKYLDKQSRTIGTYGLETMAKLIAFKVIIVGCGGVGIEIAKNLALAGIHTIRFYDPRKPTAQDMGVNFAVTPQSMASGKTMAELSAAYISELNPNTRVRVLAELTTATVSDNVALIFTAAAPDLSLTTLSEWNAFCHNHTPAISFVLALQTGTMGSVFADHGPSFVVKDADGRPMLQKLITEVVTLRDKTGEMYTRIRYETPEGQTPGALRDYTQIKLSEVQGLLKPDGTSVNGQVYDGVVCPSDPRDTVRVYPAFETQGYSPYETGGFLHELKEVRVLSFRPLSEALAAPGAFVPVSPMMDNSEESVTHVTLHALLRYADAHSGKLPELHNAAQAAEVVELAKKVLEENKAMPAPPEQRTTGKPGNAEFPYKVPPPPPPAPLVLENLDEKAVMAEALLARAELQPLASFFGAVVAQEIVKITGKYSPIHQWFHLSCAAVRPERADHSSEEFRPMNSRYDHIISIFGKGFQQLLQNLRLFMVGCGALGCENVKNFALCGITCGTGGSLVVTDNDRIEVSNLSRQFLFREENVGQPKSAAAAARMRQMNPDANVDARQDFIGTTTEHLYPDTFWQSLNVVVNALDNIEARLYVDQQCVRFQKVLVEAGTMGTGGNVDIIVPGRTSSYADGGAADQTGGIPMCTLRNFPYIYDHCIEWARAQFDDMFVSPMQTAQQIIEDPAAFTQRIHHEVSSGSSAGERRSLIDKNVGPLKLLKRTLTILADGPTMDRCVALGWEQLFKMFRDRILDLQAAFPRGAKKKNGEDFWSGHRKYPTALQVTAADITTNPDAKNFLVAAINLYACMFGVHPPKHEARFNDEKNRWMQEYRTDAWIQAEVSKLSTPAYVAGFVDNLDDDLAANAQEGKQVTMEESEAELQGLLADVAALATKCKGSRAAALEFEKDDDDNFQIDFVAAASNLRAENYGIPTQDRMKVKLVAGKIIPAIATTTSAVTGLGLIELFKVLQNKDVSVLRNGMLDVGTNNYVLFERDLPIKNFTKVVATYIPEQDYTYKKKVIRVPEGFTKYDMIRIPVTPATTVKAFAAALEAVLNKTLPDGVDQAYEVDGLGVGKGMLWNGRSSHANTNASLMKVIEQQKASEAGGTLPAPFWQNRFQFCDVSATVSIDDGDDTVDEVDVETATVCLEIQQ
The test can be described thus: Leishmania donovani Ubiquitin Activating Enzyme (LdE1). In kind it is functional. The following applies: 30 µM.

The target of test [3] is AMP-activated protein kinase, AMPK (Homo sapiens) (UniProt P54646+O43741+P54619+Q9UGJ0+Q9Y478+Q13131+Q9UGI9). Briefly: AMP-dependent Kinase enzyme assay. An in vitro enzyme assay that detects ADP turnover that is directly proportional to AMPK activity. This uses naive AMPK that is activated during the assay with MK-8722. In kind it is functional. The following applies: 30 µM.

For test [4], the target named is Sialic acid-binding Ig-like lectin 9 (Homo sapiens) (UniProt Q9Y336). Briefly: Hs-Siglec9 ALPHAscreen SOP 20170721. The following applies: 10 µM. In general terms: In Alpha technology, singlet oxygen from a donor bead excites a nearby acceptor bead.
In a further test the test system is Trypanosoma cruzi. The test can be described thus: Trypanosoma cruzi phosphomannomutase and mannose-1-phosphate guanylyltransferase assay. Format: functional. The note with it: 10 µM.
The target in test [5] is T2, Arginase-2, mitochondrial (Homo sapiens) (UniProt P78540).
T2 sequence (whole entry): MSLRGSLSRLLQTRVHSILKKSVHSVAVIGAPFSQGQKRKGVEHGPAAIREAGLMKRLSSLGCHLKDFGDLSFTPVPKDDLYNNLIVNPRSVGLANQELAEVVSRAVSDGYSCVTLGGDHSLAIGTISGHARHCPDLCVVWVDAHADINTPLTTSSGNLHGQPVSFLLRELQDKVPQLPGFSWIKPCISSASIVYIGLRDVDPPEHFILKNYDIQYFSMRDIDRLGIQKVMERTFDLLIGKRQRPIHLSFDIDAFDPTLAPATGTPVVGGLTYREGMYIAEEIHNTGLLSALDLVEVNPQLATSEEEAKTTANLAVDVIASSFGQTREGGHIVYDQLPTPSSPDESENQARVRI
Briefly: in vitro enzyme assay to detect the production of urea directly proportional to the activity of Arginase II. Also: in the data most compounds retested in dose-response had high values. In kind it is functional. The following applies: 33.3 µM.

Test [6] has as its target T3, Proteasome subunit beta (Trypanosoma cruzi) (UniProt O96673).
T3 sequence (whole entry): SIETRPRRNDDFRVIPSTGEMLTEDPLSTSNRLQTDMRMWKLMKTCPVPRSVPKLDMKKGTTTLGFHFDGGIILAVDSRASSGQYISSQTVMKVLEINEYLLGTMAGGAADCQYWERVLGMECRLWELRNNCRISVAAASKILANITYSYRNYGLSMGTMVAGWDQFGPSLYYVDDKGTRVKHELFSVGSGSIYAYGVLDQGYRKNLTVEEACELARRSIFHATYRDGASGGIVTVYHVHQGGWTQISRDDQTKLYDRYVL
The test can be described thus: Trypanosoma cruzi proteasome chymotrypsin-like activity (TcProtChymo) assay. Also: in the data most compounds retested in dose-response had high values. Format: functional. The following applies: 9.37 µM.

The next test is filed under the species Homo sapiens. Briefly: To identify inhibition of the IFN signalling (Jak-Stat) pathway via expression of an eGFP reporter gene under the control of an IFN-stimulated response element (ISRE) containing MxA promoter. Format: functional. The following applies: 30 µM. A general note: In a reporter assay the amount or activity of a reporter protein is the signal.

Test [7] concerns the target T4, Tyrosyl-tRNA synthetase, putative (Trypanosoma cruzi (strain CL Brener)) (UniProt Q4DSP6).
T4 sequence (whole entry): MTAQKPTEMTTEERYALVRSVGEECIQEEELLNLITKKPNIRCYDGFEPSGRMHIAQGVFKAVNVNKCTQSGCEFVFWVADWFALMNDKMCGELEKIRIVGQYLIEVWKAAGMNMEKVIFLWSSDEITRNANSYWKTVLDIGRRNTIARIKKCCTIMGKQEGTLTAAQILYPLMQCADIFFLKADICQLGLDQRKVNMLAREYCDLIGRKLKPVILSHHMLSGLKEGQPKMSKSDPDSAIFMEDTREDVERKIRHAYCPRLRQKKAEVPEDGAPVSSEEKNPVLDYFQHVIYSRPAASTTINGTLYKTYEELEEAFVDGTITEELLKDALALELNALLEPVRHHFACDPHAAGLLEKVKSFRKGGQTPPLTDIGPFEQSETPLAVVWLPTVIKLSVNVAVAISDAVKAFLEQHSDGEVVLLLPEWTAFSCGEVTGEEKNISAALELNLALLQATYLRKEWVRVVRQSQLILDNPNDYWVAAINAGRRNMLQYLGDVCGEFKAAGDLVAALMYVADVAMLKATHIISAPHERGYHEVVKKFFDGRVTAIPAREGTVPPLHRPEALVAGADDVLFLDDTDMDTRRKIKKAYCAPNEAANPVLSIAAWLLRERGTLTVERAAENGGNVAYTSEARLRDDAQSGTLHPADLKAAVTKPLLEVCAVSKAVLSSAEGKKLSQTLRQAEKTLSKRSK
The test can be described thus: Trypanosoma cruzi tyrosyl tRNA synthetase (TcYRS) _High Tyrosine SOP. Also: in the data most compounds retested in dose-response had high values. Format: functional. The note with it: 30 µM.

The target in test [8] is T4, Tyrosyl-tRNA synthetase, putative (Trypanosoma cruzi (strain CL Brener)). Briefly: Trypanosoma cruzi tyrosyl tRNA synthetase (TcYRS) SOP. In kind it is functional. The note with it: 30 µM.
Test [9] addresses Chromo domain-containing protein 1 (Saccharomyces cerevisiae (strain ATCC 204508 / S288c) (Baker's yeast)) (UniProt P32657). The test can be described thus: ScCHD-1 Enzyme Inhibition Assay. Also: in the data most compounds retested in dose-response had high values. Format: functional. The following applies: 30 µM.

For some of these results: Potency and affinity values are given separately.

Chain of Chromo domain-containing protein 1 (Saccharomyces cerevisiae (strain ATCC 204508 / S288c) (Baker's yeast)) (P32657 whole entry, the tested form may be a part): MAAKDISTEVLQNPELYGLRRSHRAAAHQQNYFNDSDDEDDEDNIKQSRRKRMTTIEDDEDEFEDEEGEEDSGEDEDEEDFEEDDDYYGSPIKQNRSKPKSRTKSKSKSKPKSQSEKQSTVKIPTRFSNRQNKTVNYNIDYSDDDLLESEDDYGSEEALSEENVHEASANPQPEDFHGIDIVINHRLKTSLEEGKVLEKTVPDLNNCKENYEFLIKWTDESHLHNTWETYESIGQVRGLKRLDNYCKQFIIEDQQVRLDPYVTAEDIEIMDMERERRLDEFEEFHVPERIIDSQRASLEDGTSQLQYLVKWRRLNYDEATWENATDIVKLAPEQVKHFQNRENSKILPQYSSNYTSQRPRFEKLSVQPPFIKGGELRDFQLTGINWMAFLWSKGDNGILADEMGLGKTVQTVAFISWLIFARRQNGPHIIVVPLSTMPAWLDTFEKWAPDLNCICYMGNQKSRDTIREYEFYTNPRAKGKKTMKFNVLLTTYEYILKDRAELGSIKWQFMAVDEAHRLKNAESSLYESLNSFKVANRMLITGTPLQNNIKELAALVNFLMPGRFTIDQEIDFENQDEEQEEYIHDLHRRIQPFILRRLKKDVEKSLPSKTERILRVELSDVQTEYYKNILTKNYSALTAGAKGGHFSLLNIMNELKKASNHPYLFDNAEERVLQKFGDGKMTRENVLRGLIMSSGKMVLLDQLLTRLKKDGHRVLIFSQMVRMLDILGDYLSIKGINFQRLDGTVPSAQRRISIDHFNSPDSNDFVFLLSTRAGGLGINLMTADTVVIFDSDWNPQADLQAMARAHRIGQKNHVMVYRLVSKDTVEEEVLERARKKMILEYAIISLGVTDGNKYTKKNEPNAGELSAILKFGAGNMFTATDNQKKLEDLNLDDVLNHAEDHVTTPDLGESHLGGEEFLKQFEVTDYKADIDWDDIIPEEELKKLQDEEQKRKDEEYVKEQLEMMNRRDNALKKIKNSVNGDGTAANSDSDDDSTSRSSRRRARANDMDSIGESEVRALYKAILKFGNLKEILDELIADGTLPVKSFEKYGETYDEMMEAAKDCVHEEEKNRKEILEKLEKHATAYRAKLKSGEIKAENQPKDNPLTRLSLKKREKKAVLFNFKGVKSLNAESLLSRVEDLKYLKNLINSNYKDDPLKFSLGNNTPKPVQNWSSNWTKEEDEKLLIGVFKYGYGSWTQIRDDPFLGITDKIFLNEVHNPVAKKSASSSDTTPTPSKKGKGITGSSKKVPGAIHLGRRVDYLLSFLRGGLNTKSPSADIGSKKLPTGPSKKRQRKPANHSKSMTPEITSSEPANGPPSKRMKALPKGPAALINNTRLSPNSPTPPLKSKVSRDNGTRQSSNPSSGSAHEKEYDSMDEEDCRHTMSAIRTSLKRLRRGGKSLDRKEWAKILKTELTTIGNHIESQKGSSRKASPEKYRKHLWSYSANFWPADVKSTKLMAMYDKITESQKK
Chain of Sialic acid-binding Ig-like lectin 9 (Homo sapiens) (Q9Y336 whole entry): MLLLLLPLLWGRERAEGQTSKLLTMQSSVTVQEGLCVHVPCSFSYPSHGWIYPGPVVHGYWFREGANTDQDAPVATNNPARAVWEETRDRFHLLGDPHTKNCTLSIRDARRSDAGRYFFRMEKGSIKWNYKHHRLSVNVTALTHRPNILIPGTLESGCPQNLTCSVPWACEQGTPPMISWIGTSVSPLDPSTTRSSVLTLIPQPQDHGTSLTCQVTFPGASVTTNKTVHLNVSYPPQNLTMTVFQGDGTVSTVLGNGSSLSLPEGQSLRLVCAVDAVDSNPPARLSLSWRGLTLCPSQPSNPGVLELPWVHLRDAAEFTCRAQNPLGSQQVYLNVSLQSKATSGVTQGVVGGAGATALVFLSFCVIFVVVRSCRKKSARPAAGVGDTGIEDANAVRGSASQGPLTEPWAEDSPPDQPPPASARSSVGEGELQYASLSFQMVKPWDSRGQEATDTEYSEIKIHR
Chain of Protein translocase subunit SecA (Escherichia coli (strain K12)) (P10408 whole entry): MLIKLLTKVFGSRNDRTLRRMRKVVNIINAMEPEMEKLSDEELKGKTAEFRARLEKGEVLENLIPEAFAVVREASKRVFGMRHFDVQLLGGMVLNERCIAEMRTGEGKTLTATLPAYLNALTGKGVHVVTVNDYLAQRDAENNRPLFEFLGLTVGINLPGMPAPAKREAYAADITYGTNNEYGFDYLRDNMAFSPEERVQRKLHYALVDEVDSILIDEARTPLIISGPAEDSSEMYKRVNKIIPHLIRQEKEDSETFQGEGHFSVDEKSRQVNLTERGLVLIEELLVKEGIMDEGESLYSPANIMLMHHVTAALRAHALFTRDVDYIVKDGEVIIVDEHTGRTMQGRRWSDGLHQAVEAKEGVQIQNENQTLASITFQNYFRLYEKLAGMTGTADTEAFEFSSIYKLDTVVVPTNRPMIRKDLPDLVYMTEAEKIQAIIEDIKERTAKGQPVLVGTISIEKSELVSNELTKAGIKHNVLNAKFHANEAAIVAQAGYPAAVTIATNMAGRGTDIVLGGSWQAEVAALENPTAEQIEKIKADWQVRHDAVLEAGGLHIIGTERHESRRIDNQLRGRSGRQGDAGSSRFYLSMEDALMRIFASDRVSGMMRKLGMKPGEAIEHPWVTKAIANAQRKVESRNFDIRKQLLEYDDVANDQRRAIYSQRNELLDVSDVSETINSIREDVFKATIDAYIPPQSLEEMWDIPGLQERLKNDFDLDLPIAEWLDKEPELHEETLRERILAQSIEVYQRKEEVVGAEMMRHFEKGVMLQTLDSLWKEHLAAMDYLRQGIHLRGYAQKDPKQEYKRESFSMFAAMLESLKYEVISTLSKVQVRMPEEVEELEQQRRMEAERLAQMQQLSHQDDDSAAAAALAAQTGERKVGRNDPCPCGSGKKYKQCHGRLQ

With `O=C(NCC(O)c1ccc(F)c(F)c1)c1cccnc1O` (stereo unspecified), the Percent Effect is -0.608% in [1]; 13.7% in [2]; 1.02% in [3]; 2.28% in test [4]; -0.198% with Trypanosoma cruzi; -4.39% in test [5]. Also, the Percent Effect is 24.9% in [6]; 3.44% in the test filed under Homo sapiens; 10.4% in test [7]; 21% in test [8]; -4.53% in [9].

`COCc1cccc(NC(C)C(=O)N(C)Cc2cccc(F)c2)c1` (stereo unspecified): the Percent Effect in [1] was -7.47%; in test [2], -2.7%; in [3], -1.66%; in [4] it was -7.46%; in the test on Trypanosoma cruzi it was -3.23%; in test [5], -0.744%. Moreover, the Percent Effect in test [6] was 6.44%; in the test filed under Homo sapiens, -12.8%; in [7], 1.07%; in test [8], 1.24%; in test [9], -5.78%.

Regarding `Cn1cnc2c1CCN(Cc1nc(-c3ccsc3)no1)C2`, the Percent Effect in test [1] is -6.98%; in [2], 18.9%; in test [3], -7.09%; in test [4], 15.8%; in the test on Trypanosoma cruzi, 10.7%; in test [5] it was -3.14%. For the same compound, the Percent Effect in test [6] was 5.57%; in the test filed under Homo sapiens, 2.25%; in test [7] it was 7.92%; in test [8] it was 25.6%; in test [9], -9.67%.

For `CC(C)CC1SCC(=O)Nc2c1cnn2C(C)C` (stereo unspecified), the Percent Effect in test [1] was -3.15%; in test [2] it was 22.7%; in test [3] it was 1.11%; in test [4], 2.31%; with Trypanosoma cruzi, 4.71%; in test [5], -4.05%. The Percent Effect was 16.3% in [6]; 5.92% in the test filed under Homo sapiens; 7.41% in test [7]; 20.5% in test [8]; -5.98% in test [9].

Turning to `Cc1[nH]ccc1C(=O)Nc1cccc(CN2CCC(O)CC2)c1`, the Percent Effect is 0.333% in test [1]; 10.5% in test [2]; -2.05% in test [3]; -6.23% in test [4]; -5.36% in the test on Trypanosoma cruzi; -2.37% in test [5]. Also, the Percent Effect was 16.2% in test [6]; 8.85% in the test listed under Homo sapiens; 1.06% in test [7]; 10.4% in test [8]; -3.89% in [9].

Consider `CNC(=O)c1cccc(C2CNCCN2C)c1` (stereo unspecified), for which the Percent Effect in [1] is 1.64%; in test [2], 14.9%; in test [3], 4.3%; in test [4], -1.87%; in the test with Trypanosoma cruzi, -2.96%; in test [5] it was 7.19%. Besides, the Percent Effect is 12.2% in [6]; -5.37% in the test filed under Homo sapiens; 0% in test [7]; 6.49% in test [8]; -5.34% in test [9].

In the case of `CC(C)c1nc2n(n1)CC(NCc1nnc(C(C)C)o1)CC2` (stereo unspecified), the Percent Effect in test [1] is -2.44%; in test [2], 13.5%; in [3], 139%; in test [4], 8.12%; in the test on Trypanosoma cruzi it was 7.08%; in test [5] it was -4.81%. Also, the Percent Effect in test [6] is 5.41%; in the test filed under Homo sapiens, 10.9%; in test [7], 6.4%; in [8] it was 18.5%; in test [9], -8.46%.

On to `c1cnc(-c2cnc(N3CCSCC3)nc2C2CC2)cn1`, for which the Percent Effect is -4.23% in test [1]; 2.67% in test [2]; 12.3% in test [3]; 6.16% in test [4]; -3.94% in the test with Trypanosoma cruzi; -0.699% in [5]. The Percent Effect in test [6] is 3.44%; in the test filed under Homo sapiens it was 16%; in [7], 1.06%; in test [8] it was 8.97%; in test [9], -0.826%.

Regarding `Cc1ccc(-c2cc(N)c(=O)n(CC(=O)NC3CCCCC3)n2)s1`, the Percent Effect was -4.68% in test [1]; 6.76% in test [2]; 14.2% in test [3]; 4.48% in test [4]; -4.74% in the test on Trypanosoma cruzi; 4.41% in test [5]. The Percent Effect in test [6] was 8.42%; in the test listed under Homo sapiens, 15.6%; in test [7], 1.07%; in test [8] it was 6.49%; in test [9], -8.72%.

With `O=C(c1ccc2c(c1)COC2)N1CCN(CC2CC2)CC1`, the Percent Effect in [1] is -2.51%; in [2], 5.06%; in test [3], -1.47%; in test [4] it was 8.43%; in the test on Trypanosoma cruzi it was -0.283%; in [5], -1.52%. Further, the Percent Effect in test [6] is -2.21%; in the test filed under Homo sapiens, 0.542%; in test [7], 4.43%; in [8], -1.27%; in test [9] it was 1.49%.

On to `Cc1noc(C(C)N2CCN(CCCN3CCCC3=O)CC2)n1` (stereo unspecified), for which the Percent Effect in test [1] is -1.22%; in test [2], 21.6%; in [3], 32.3%; in test [4], 1.61%; in the test with Trypanosoma cruzi, 1.23%; in test [5], -8.02%. Further, the Percent Effect in [6] is 19.5%; in the test listed under Homo sapiens, 9.12%; in test [7] it was 7.39%; in test [8], 23.5%; in [9] it was -15.8%.
